From PubChem BioAssay (NCATS)
Records with an inconclusive call do not appear. Unmarked numbers belong to inactive results. The call rests on the fitted dose curve; in most records, active means well fitted cell-killing curve with a large enough effect; inconclusive means small, poorly fitted or top-dose-only effect; inactive means flat fitted curve, though single readings scatter.

assay: Cell Viability - LYMP2-022 (AID 987); conditions: LYMP2-022 lymphoblastoid cell viability; series mostly up to 92.2 µM; viability change, negative = cytotoxic: at the top concentration;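 further: cells exposed to compound for 24 hr; 0% = DMSO alone and full effect = tetraoctylammonium bromide at 92 µM; nearly all actives have a fitted effect of over 55% in size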
Procedure, shortened: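 Cytotoxicity read as decreased cellular ATP (CellTiter-Glo luminescence, 30 min room temperature) after 24 hours compound exposure of 2500 lymphoblastoid LYMP2-022 cells/well at 37 C. Concentration-response data fitted with standard Hill equation for AC50.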

SMILES	viability change, negative = cytotoxic
CC(C#N)CCC#N (centres undefined)	-11.4%
Nc1cc(Cl)ccc1Cl	-0.66%
Nc1cccc(Cl)c1	-14.9%
ClCc1ccccc1	-8.28%
CCC/C=N/O	-3.08%
COc1c(C(C)(C)C)cc([N+](=O)[O-])c(C)c1[N+](=O)[O-]	-8.54%
O=S(=O)(Cl)c1ccccc1	-15.2%
C=CCOCC1CO1 (centres undefined)	1.84%
c1ccoc1	-12.4%
Clc1ccccc1	-13.6%
ClC(Cl)(Cl)C(Cl)(Cl)Cl	10.1%
CCOC(=O)C1OC1(C)c1ccccc1 (centres undefined)	0.154%
C/C=C/CC#N	-11.9%
ClC(Cl)C(Cl)Cl	9.29%
C=CCCl	-10.2%
Oc1c(Cl)cccc1Cl	-9.47%
Brc1cccc(-c2ccccc2)c1	-3.71%
C=CCO	-10.6%
OCCCCO	-13.6%
Nn1cnnc1	-14.5%

SMILES	viability change, negative = cytotoxic
BrCCc1ccccc1	-0.235%
Cc1ccccc1[N+](=O)[O-]	5.7%
CCCCOC(=O)c1ccccc1N	1.26%
Clc1cc(Cl)c(Cl)c(Cl)c1	-5.38%
Cc1ccc(N)c(C)c1	-13.7%
C1CC2OC2CC1C1CO1 (centres undefined)	-7.23%
CN(C)C(=O)Cl	-10.2%
CC(=O)NNc1ccccc1	-1.55%
Cc1ccc(N=C=O)cc1N=C=O	-6.38%
O=C(Cl)OCc1ccccc1	-19.4%
C=CC(=O)OC	-12.1%
CCN(CC)N=O	-14.3%
OCC(Cl)CCl (centres undefined)	3.72%
CC(C)CON=O	-2.13%
CC[N+](=O)[O-]	-4.88%
CC(C)(Cl)[N+](=O)[O-]	-16.2%
C[N+](=O)[O-]	-4.99%
CC(C)OC(=O)Cc1ccccc1	1.41%
ClCC(Br)CBr (centres undefined)	7.58%
